Laboratory results published in PubChem BioAssay AID1446 (The Scripps Research Institute Molecular Screening Center, 2008).
Among all 220,000 compounds or so, about 2,400 (1.1%) were called active. The list comes from a sample in which actives are over-represented; it also holds similar structures and randomly drawn compounds. Values without a mark were called inactive.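 The calls were made as follows: active = inhibition above the campaign mean plus 3 SD over all tested compounds (cut at about 24% in these data); inactive = the rest.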

Assay: viability loss in Ba/F3 EpoR-JAK2V617F cells – cell-based, luminescence, JAK2V617F inhibitor project, primary screen (AID 1446);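 also: cytokine-independent growth of Ba/F3 cells driven by EpoR plus mutant JAK2; 0% = DMSO-treated cells and 100% = JAK inhibitor I control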
Settings: ATP luminescence, at 5.6 µM, hits give high values

Compound	inhibition
O=[N+]([O-])c1cccc(Nc2c3ccccc3nc3ccccc23)c1	-2.83%
CC(C)CNC(=O)COC(=O)/C=C/c1ccco1	-3.59%
COc1ccc(N(C(=O)c2ccc(C)cc2)S(=O)(=O)c2cccs2)cc1	0.51%
CC(C)(C)c1ccc(CCC2OCC(CN3CCOCC3)O2)cc1 (stereo unspecified)	0.42%
COCCn1c(SCC(=O)c2[nH]c(C)c(C(C)=O)c2C)nc2ccccc2c1=O	1.81%
Cc1ccc(S(=O)(=O)N(C)C2(C)CCS(=O)(=O)C2)cc1 (stereo unspecified)	-0.37%
Cc1nc(Cl)c(C#N)c2c1CCCC2	-4.53%
CC1=C/C(=N\OS(=O)(=O)c2ccccc2)C=CC1=O	40.6% (active)
CNCC(O)CN1CCN(c2ccccc2OC)CC1 (stereo unspecified)	-2.42%
COc1cc(OC)nc(S(C)(=O)=O)n1	-3.65%
Cc1nnc(N/N=C/c2ccccn2)[nH]c1=O	-4.34%
Fc1ccc2[nH]c3c(N4CCSCC4)ncnc3c2c1	-5.13%
Cc1ccc(O)c(CCc2ccccc2)n1	-4.38%
Cc1onc(-c2ccc(Cl)cc2)c1-c1ccnn1S(=O)(=O)c1ccc(Cl)cc1	-1.9%
COc1ccc(CC(=O)NCc2nnc(SCC(=O)Nc3nccs3)n2C)cc1	-0.03%
Cc1oc2c(c1C(=O)N1CCOCC1)C(=O)c1ccccc1C2=O	3.99%
O=C(N/N=C/c1c[nH]c2ccccc12)c1cc2ccccc2o1	0.06%
CC(=O)NCCc1nc2cc(NC(=O)c3ccccc3)ccc2n1C	3.36%
COc1ccc(OCC(=O)NNC(=O)c2cccc(C)c2)cc1	-0.28%
O=C(Nc1cccc(F)c1)c1ccc(S(=O)(=O)N2CCCC2)cc1	2.9%
S=c1[nH]nc(-c2ccccc2)n1/N=C/c1c[nH]c2ccccc12	-2.71%
O=C(CCl)Nc1ccc(Sc2ccc(NC(=O)CCl)cc2)cc1	39.2% (active)
COc1ccc2c(c1OC)C(=O)OC2c1c(O)nc(SC)n(-c2ccccc2)c1=O (stereo unspecified)	-4.02%
Cc1cc(C)nc(NS(=O)(=O)c2ccc(N/C=C\C(=O)c3cccs3)cc2)n1	2.57%

Compound	inhibition
O=C(O)/C=C/c1ccc2c(c1)OCCO2	0.26%
CN(C)CCCNC(=O)/C=C/c1ccc(OCc2c(F)cccc2Cl)cc1	0.9%
Cc1cc2c(cc1C)[n+](C)cn2CC(O)COCC1CC=CCC1 (stereo unspecified)	44.4% (active)
COc1cc(/C=C2/C(=O)ON=C2C)ccc1OCc1cccc(F)c1	67.1% (active)
COc1ccc(Nc2cc(=O)oc3ccccc23)cc1	55.1% (active)
COc1ccccc1Nc1nc(N)nc(CSC(=S)N2CCOCC2)n1	0.7%
O=C(CSc1nnc(SCc2ccc(F)cc2)s1)Nc1ccc(C(=O)O)cc1	-3.83%
Cc1ccccc1-c1nc(C#N)c(NCc2ccco2)o1	0.66%
COc1ccccc1N1CCN(Cc2ccc(OC)c3ccccc23)CC1	26.8% (active)
CCOC(=O)N1CCN(C(=O)C2CCN(c3ncnc4c3sc3cccc(F)c34)CC2)CC1	43.9% (active)
COC(=O)Nc1nc2ccc(Sc3ccccc3)cc2[nH]1	83.8% (active)
Cc1nc(CNS(=O)(=O)c2cc([N+](=O)[O-])ccc2C)cs1	0.63%
Cc1ccc(NC(=O)CN(C)CC(=O)Nc2cccc(F)c2)cc1[N+](=O)[O-]	32.7% (active)
c1ccc(-c2ccc3c(c2)NC(C2Nc4cc(-c5ccccc5)ccc4O2)O3)cc1 (stereo unspecified)	-3.19%
CCN(CC)c1ccc(/C=N/Nc2nc(C)cc(C)n2)c(O)c1	2.26%
CCOC(=O)C1CCN(c2ncnc3c2oc2ccc(Br)cc23)CC1	0.71%
Cc1nc2c(ncn2-c2ccccc2)c(=O)n1NC(=O)CN1CCCC1	-1.07%
COc1cc(OC)c(C(=O)NC2CC(C)(C)NC(C)(C)C2)cc1OC	-0.48%
O=C(C[n+]1cc(-c2ccc(Cl)c(Cl)c2)n2c1CCC2)c1cccs1	4.8%
Nn1c(SCc2ccccc2)nnc1C1CCCCC1	-0.47%
Cc1ccc(N2C(=O)CN=C2Nc2nc(C)cc(C)n2)cc1	-0.62%
Oc1ccc(N=Nc2nccs2)c(O)c1	8.36%
Cc1ccc(-c2cc(=O)c3ccc(F)cc3[nH]2)cc1	-1.31%
CCc1ccc(CN(C)Cc2nc(Cc3ccccc3)no2)nc1	1.45%

Compound	inhibition
O=C(Nc1cccc([N+](=O)[O-])c1)Nc1ccc(Cl)cn1	-2.62%
C#CCOCCOCCOCCNc1nc(N2CCN(C(=O)[C@H](C(C)C)n3cc(CCO)nn3)CC2)nc(N2CCN(C(=O)[C@H]([C@@H](C)CC)n3cc(CCCN=C(N)N)nn3)CC2)n1	1.82%
COc1ccccc1NC1=NC2(CCCC2)N=C(N)N1	1.28%
O=C1CCCN1CCCNc1ncnc2c1[nH]c1ccccc12	-3.47%
CCOC(=O)C(C)n1nc(-c2ccccc2)c2ccccc2c1=O (stereo unspecified)	-1.31%
COc1ccc(OCCC(=O)c2ccc(OC)cc2)cc1	-0.79%
Cn1cc(/C=C/c2nc3ccccc3c(=O)n2-c2cccc([N+](=O)[O-])c2)c2ccccc21	0.27%
COc1ccc(Nc2oc(-c3ccccc3Cl)nc2C#N)cc1	50.8% (active)
Cc1c(/C=N\NC(=O)c2cc3ccccc3o2)c2ccccc2n1C	34.8% (active)
c1ccc(Cc2cc[n+](Cc3ccccc3)cc2)cc1	52.6% (active)
Cc1ccc(NC(=O)CC(=O)Nc2ccc(C)cc2)cc1	-3.42%
CC(=O)Nc1ccc(/C(C)=N/NC(=O)CN(c2ccccc2Br)S(C)(=O)=O)cc1	-0.87%
Cc1cc(C)cc(OCC(=O)Nc2ccc(S(=O)(=O)Nc3ccccn3)cc2)c1	-4.41%
COc1ccc2nc(/N=C(\N)NC(=O)Nc3ccccc3)nc(C)c2c1	30.8% (active)
CCOC(=O)C1=C(c2ccc(OC)cc2)C(=O)c2ccccc2C1=O	46.9% (active)
Fc1ccc(COc2ccc(-c3nnco3)cc2)cc1	-2.6%
CC(=O)c1nnn(-c2ccc(Cl)cc2C#N)c1C	0.95%
COc1ccc(NC(=S)NCCNC(C)=O)cc1	-1.93%
Cc1cc(C)nc(SCC(=O)N(C)C)n1	-5.1%
CN(NC(=O)c1ccccc1)c1nc2ccccc2nc1C(F)(F)F	-2.71%
Cc1ccc(S(=O)(=O)C2(S(=O)(=O)c3ccc(C)cc3)CCCC2)cc1	30.1% (active)
Cc1ccc(C2CC(=O)NC(SCC(=O)OCc3ccccc3)=C2C#N)o1 (stereo unspecified)	1.77%
N#CC1(C#N)C(C(=O)C23CC4CC(CC(C4)C2)C3)C12CCOCC2 (stereo unspecified)	-2.53%
Cc1ccc(OCC(=O)N/N=C/c2ccncc2)cc1	-1.35%

Compound	inhibition
Cc1ccc(S(=O)(=O)NCCC(c2ccccc2)c2ccccc2)cc1C(=O)O	0.73%
Cc1ccc(NC(=S)N(CCCN2CCC(C)CC2)Cc2ccco2)cc1	25.4% (active)
CCc1cccc(NC(=O)CCNS(=O)(=O)c2cccc3nonc23)c1	-3.57%
O=C(CNc1ccc(F)cc1F)NC(=O)NCc1ccco1	4.79%
Cc1ccc(S(=O)(=O)NC(=O)N2CCCC(C)(C)C2)cc1	-3.44%
COc1ccc(F)cc1C(=O)C1CCCN(C(=O)CCc2ccccn2)C1 (stereo unspecified)	0.16%
Cc1cc(NCc2cccnc2)no1	-7.11%
Cc1ccc(Nc2c3c(nc4ccccc24)CCC3)cc1	4.72%
Cc1cc(Oc2ccccc2)nc(N2CCOCC2)n1	1.31%
COc1ccc(C(=O)C[n+]2ccc(N)c(C)c2C)cc1	97.4% (active)
O=C(CCN1CCCCC1)N=Nc1c(O)[nH]c2ccccc12	1.24%
CCOC(=O)c1cc(-c2nnc(-c3cc(OC)c(OC)c(OC)c3)o2)c(C)nc1C	0.18%
COc1ccc(-c2cc(C(F)(F)F)nc(SCC(=O)Nc3ccc4c(c3)OCO4)n2)cc1OC	2.59%
CCOC(=O)c1[nH]c2c(c1C)C(=O)CC(c1ccc(N(C)C)cc1)C2 (stereo unspecified)	0.77%
COc1ccc(NS(=O)(=O)c2ccc(Oc3c(C#N)cccc3C#N)cc2)cc1	40.8% (active)
COC(=O)COc1cccc2c(=O)n(CC(=O)NCCc3ccc(OC)c(OC)c3)ccc12	-2.26%
COc1ccc(S(=O)(=O)N(CC(=O)N/N=C/c2ccccc2C(=O)O)c2ccccc2OC)cc1	-2.32%
CC(=O)Nc1ccc(S(=O)(=O)Oc2ccc(/C=N/N=C3/NC(=O)C(CC(=O)O)S3)cc2)cc1 (stereo unspecified)	1.79%
COc1cc(OC)c(OC)cc1/C=N/Nc1ncnc2c1[nH]c1ccc(C)cc12	-4.25%
CCN(CC)CCOC(=O)c1ccc(NC(=O)CNC(=O)c2ccccc2)cc1	0.68%
CCCC(=O)Nc1nc2ccc(NC(=O)c3c(F)c(F)c(OC)c(F)c3F)cc2s1	81.8% (active)
CCC(=O)Nc1ccc2c(c1)nc(CCN1CCN(C)CC1)n2C	0.28%
C/C(CC(C)C)=N\Oc1nc(C)cc(C)n1	-2.21%
COC(=O)c1cc2c(ccn2C)n1C	-1.58%
